GluA2 TARP mod: modulates AMPAR-stargazin complexes; O88602+P19491; HEK293 GluA2+stargazin, membrane potential dye (FDSS), glutamate EC50; hits were called plate by plate, in both directions; calls only at 30 µM; 3.5% of 40,000 active;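 active = any of four per-well response measures lying three or more SD from its plate-wide compound average, in either direction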
Target sequence (O88602 whole entry, looked up): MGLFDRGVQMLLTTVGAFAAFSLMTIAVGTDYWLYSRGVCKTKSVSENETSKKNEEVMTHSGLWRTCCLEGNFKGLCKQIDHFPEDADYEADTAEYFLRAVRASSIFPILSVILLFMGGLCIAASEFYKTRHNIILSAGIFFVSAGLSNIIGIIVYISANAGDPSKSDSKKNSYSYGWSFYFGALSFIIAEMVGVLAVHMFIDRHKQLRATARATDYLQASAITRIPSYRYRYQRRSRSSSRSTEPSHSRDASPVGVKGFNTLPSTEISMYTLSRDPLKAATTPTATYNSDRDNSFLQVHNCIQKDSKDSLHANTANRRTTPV
Target sequence (P19491 whole entry, looked up): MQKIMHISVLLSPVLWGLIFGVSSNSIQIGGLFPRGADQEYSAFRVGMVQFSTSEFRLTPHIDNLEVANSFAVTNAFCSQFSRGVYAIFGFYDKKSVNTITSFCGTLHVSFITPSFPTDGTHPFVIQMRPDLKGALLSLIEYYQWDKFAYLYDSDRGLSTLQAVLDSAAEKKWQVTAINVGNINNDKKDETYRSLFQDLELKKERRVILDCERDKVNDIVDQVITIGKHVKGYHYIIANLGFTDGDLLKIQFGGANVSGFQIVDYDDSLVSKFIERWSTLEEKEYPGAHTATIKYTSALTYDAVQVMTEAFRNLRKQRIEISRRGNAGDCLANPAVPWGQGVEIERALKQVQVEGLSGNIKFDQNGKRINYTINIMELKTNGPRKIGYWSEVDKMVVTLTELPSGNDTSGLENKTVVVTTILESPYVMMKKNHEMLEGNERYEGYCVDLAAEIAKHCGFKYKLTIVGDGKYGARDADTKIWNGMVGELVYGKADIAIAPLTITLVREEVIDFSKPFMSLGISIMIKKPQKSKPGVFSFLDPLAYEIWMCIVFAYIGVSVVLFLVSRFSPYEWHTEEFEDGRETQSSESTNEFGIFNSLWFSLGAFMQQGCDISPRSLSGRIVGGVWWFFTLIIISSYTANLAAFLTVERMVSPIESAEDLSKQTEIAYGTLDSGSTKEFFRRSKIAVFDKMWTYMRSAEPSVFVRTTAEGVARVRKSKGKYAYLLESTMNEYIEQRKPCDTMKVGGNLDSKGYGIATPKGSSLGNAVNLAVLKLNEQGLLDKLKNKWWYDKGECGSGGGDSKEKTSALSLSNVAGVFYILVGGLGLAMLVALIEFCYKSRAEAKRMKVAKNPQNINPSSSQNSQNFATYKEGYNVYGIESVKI
GIRK2 activator: GIRK2 channel activators by thallium flux; activation (% efficacy), % for hits at 37.5 µM; AID 1259324; P48051; HEK293 GIRK2/NPY4 cells, thallium flux fluorescence; 34,000 tested, under 10 active;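 active = primary screen hit, no activity in plain HEK293 cells, and in GIRK2-only cells above 5% efficacy rising with concentration; inactive = the rest, including fluorescent compounds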;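 also: efficacy is normalized control-subtracted fluorescence 15 s after thallium addition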
An asterisk follows results filed as active; ! = a repeat was not active. The sample as a whole holds a higher share of hits than the screen did.

Results for Cc1cc(=O)n(CC(=O)Nc2cc(C(F)(F)F)ccc2Cl)cn1 ?
GluA2 TARP mod: inactive; GIRK2 activator: inactive

Results for O=c1[nH]c2c(c3c1CCC3)CCCC2 ?
GluA2 TARP mod: inactive; GIRK2 activator: inactive

Results for CS(=O)(=O)N1CCC(C(=O)Nc2sc3c(c2C#N)CCC3)CC1 ?
GIRK2 activator: inactive

Results for O=C(c1ccc2c(c1)OCO2)N1CCN(Cc2nnnn2-c2ccc(F)c(F)c2)CC1 ?
GluA2 TARP mod: inactive; GIRK2 activator: inactive

What do the screens show for `Cc1cc(-c2nnc(NC(=O)c3ccc(C(C)(C)C)cc3)o2)nn1C`?
GluA2 TARP mod: inactive; GIRK2 activator: inactive

How did COc1ccc(S(=O)(=O)CCCC(=O)Nc2nc3ccc([N+](=O)[O-])cc3s2)cc1 do in these assays?
GluA2 TARP mod: active; GIRK2 activator: inactive

Results for Cc1ccc(C)c2c1sc(=NC(=O)C1CCCN(S(C)(=O)=O)C1)n2C (stereo unspecified) ?
GluA2 TARP mod: inactive; GIRK2 activator: inactive

What do the screens show for `COc1ccccc1C1(C(=O)N2CCC(c3ccsc3)CC2)CCOCC1`?
GluA2 TARP mod: active; GIRK2 activator: inactive

Results for COc1ccc(S(=O)(=O)CC(=O)Nc2ccccc2Oc2ccccc2)cc1 ?
GluA2 TARP mod: active; GIRK2 activator: inactive

What do the screens show for `O=C(c1cc(=O)c2ccccc2o1)N(C(=O)N1CCCCC1)c1ccc(Cl)cc1`?
GluA2 TARP mod: active

What do the screens show for `O=C(NCc1cccc2ccccc12)N(CCc1ccccc1)Cc1ccccn1`?
GluA2 TARP mod: active; GIRK2 activator: inactive

Results for CN(Cc1nc2ccccc2n1Cc1ccccc1F)C(=O)c1ccco1 ?
GIRK2 activator: inactive

What do the screens show for `O=C(c1cc(-c2ccc(F)cc2)n[nH]1)N1CCN(c2ccc(-c3ccccn3)nn2)CC1`?
GluA2 TARP mod: inactive; GIRK2 activator: inactive

Results for COc1ccc(NC(=O)NCCNc2ccc(Nc3cccc(C)n3)nn2)cc1 ?
GIRK2 activator: inactive

Results for O=C(Nc1ccc2ncsc2c1)c1ccc(S(=O)(=O)N2CCc3ccccc3C2)cc1 ?
GluA2 TARP mod: inactive; GIRK2 activator: inactive

What do the screens show for `COc1ccc(-c2ccc(=O)n(CCCNC(=O)COc3ccc4c(c3)OCO4)n2)cc1`?
GluA2 TARP mod: inactive; GIRK2 activator: inactive

How did Cc1cccc(C)c1-n1nnc(C(=O)NC2CCS(=O)(=O)C2)c1C (stereo unspecified) do in these assays?
GluA2 TARP mod: inactive; GIRK2 activator: inactive

Results for CCn1c(C2CC(=O)N(c3ccc(C)cc3)C2)nc2ccccc21 (stereo unspecified) ?
GluA2 TARP mod: inactive

What do the screens show for `COc1ccc(OCC(=O)Nc2ccc(CC(=O)N3CCOCC3)cc2)cc1`?
GluA2 TARP mod: active; GIRK2 activator: inactive

How did Cc1ccc(OCC(=O)NCC(c2cccc3ccccc23)N2CCOCC2)cc1 (stereo unspecified) do in these assays?
GluA2 TARP mod: inactive; GIRK2 activator: inactive

How did CC(=O)c1ccc(C(=O)Nc2sc3c(c2-c2nc4ccccc4s2)CCN(C(C)C)C3)cc1 do in these assays?
GluA2 TARP mod: inactive

Results for COc1ccccc1CNC(=O)CC1CCCCN1S(=O)(=O)c1ccc(C)cc1 (stereo unspecified) ?
GluA2 TARP mod: active

How did O=C(CC1CCCCN1S(=O)(=O)c1ccccc1)NC1CCCCC1 (stereo unspecified) do in these assays?
GluA2 TARP mod: active

How did O=C(NCCOc1ccc2nnc(-c3cccc(F)c3)n2n1)c1cc(-c2ccccc2)n[nH]1 do in these assays?
GluA2 TARP mod: active; GIRK2 activator: inactive

What do the screens show for `CCSc1ccccc1C(=O)Nc1cc(-c2ccco2)nn1-c1nc(C)c(C)c(=O)[nH]1`?
GluA2 TARP mod: inactive; GIRK2 activator: inactive

How did O=C(CCc1csc(NC(=O)c2ccc(F)cc2)n1)NCC1CCCCC1 do in these assays?
GluA2 TARP mod: inactive; GIRK2 activator: inactive

How did COc1ccc(OC)c(C(=O)/C=C/c2ccccc2Cl)c1 do in these assays?
GluA2 TARP mod: active

What do the screens show for `O=C(NCC(O)(c1ccccc1)C(F)(F)F)C1COc2ccccc2O1` (stereo unspecified)?
GluA2 TARP mod: inactive; GIRK2 activator: inactive

Results for Cc1nc(C)c(C(=O)N2CCN(c3nc4c(C)c(C)ccc4s3)CC2)s1 ?
GluA2 TARP mod: inactive; GIRK2 activator: inactive

What do the screens show for `Cc1cc(-c2nnc(NC(=O)c3cc4ccccc4o3)o2)nn1C`?
GluA2 TARP mod: inactive; GIRK2 activator: inactive

How did CCn1c(=O)c2c(nc3n2CCCN3c2cc(C)ccc2OC)n(C)c1=O do in these assays?
GluA2 TARP mod: inactive

Results for Cc1ccc(C(CNC(=O)COc2ccc3ccccc3c2)N(C)C)cc1 (stereo unspecified) ?
GluA2 TARP mod: active; GIRK2 activator: inactive

How did CCc1ccc(OCC(=O)NCCC2=CCCCC2)cc1 do in these assays?
GluA2 TARP mod: active; GIRK2 activator: inactive

Results for Cc1ccnc(NC(=O)Cc2cc(-c3ccccc3F)on2)c1 ?
GluA2 TARP mod: active; GIRK2 activator: inactive

How did O=C(Nc1ccc2ncsc2c1)c1cccc([N+](=O)[O-])c1 do in these assays?
GluA2 TARP mod: active; GIRK2 activator: inactive

Results for Cn1c(=O)c2cc(C(=O)NCC3CCCO3)sc2n(C)c1=O (stereo unspecified) ?
GluA2 TARP mod: inactive; GIRK2 activator: inactive

What do the screens show for `COC(=O)c1ccccc1NC(=O)Cn1c(=O)c(CNc2ccccc2)cc2ccc(OC)cc21`?
GluA2 TARP mod: inactive; GIRK2 activator: inactive

How did Cc1ccc(-c2nnc(NC(=O)C3CCCN(S(C)(=O)=O)C3)o2)cc1C (stereo unspecified) do in these assays?
GluA2 TARP mod: inactive; GIRK2 activator: inactive

Results for O=C(Nc1cccc([N+](=O)[O-])c1)C(=O)N1CCN(c2cccc(Cl)c2)CC1 ?
GluA2 TARP mod: active

Results for CSc1ccccc1NC(=O)C(=O)NCC1CCN(Cc2ccccc2)CC1 ?
GluA2 TARP mod: inactive; GIRK2 activator: inactive

What do the screens show for `S=c1nc(-c2ccc(Br)cc2)n(Cc2ccco2)c2c1CCCC2`?
GluA2 TARP mod: active

Results for CCN1CCc2c(sc(NC(=O)c3ccc(C)c(C)c3)c2-c2nc3ccccc3s2)C1 ?
GluA2 TARP mod: inactive

How did O=C(c1ccco1)N1CCN(C(=O)C2CCCN(c3ccc(-n4cccn4)nn3)C2)CC1 (stereo unspecified) do in these assays?
GluA2 TARP mod: inactive; GIRK2 activator: inactive

What do the screens show for `Cc1cc([N+](=O)[O-])ccc1NC(=O)c1ccc(=O)n(Cc2ccccc2)c1`?
GluA2 TARP mod: inactive; GIRK2 activator: inactive

Results for COc1coc(C(=O)Nc2nc3ccc([N+](=O)[O-])cc3s2)cc1=O ?
GluA2 TARP mod: active; GIRK2 activator: inactive

What do the screens show for `Cn1cccc1C(O)CNC(=O)Nc1cccc(C(F)(F)F)c1` (stereo unspecified)?
GluA2 TARP mod: inactive; GIRK2 activator: inactive

Results for COc1ccc(S(=O)(=O)Nc2nc(C(=O)Nc3ccc(Cl)cc3)cs2)cc1 ?
GluA2 TARP mod: inactive; GIRK2 activator: inactive

Results for CC(C)N1CCC(CNC(=O)C(=O)NCc2ccc3c(c2)OCO3)CC1 ?
GluA2 TARP mod: inactive; GIRK2 activator: inactive

What do the screens show for `O=C(Cc1cc(-c2ccc3c(c2)OCO3)on1)NCc1ccc2c(c1)OCO2`?
GluA2 TARP mod: inactive; GIRK2 activator: inactive

Results for COc1cc2cc(CNc3ccc(C)cc3)c(=O)n(CC(=O)Nc3cccc(Cl)c3)c2cc1OC ?
GluA2 TARP mod: inactive; GIRK2 activator: inactive

Screens: PubChem BioAssay, several laboratories
